Assay [1] can be described thus: qHTS assay for identifying genotoxic compounds that show differential cytotoxicity against isogenic chicken DT40 cell lines with known DNA damage response pathways - wild type cell line (AID 743012). Note: nearly all actives have a fitted effect of over 60% in size. Note: potency is the fitted concentration of half-maximal effect. The method in brief: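 Wild-type DT40 cells (300/well) exposed to compounds for 40 hours at 37 C/5% CO2. Viability read by CellTiter-Glo luminescence after 30 min at room temperature.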
For orientation: Quantitative high-throughput screening tests each substance at several concentrations.

The nature of assay [2]: qHTS assay for identifying genotoxic compounds that show differential cytotoxicity against isogenic chicken DT40 cell lines with known DNA damage response pathways - Rev3 mutant cell line (AID 743014). Note: nearly all actives have a fitted effect of over 55% in size. Note: potency is the fitted concentration of half-maximal effect.
The nature of assay [3]: qHTS assay for identifying genotoxic compounds that show differential cytotoxicity against isogenic chicken DT40 cell lines with known DNA damage response pathways - Rad54/Ku70 mutant cell line (AID 743015). Note: nearly all actives have a fitted effect of over 60% in size. Note: potency is the fitted concentration of half-maximal effect.
The nature of assay [4]: qHTS assay to identify small molecule antagonists of the androgen receptor (AR) signaling pathway - cell viability counter screen (AID 743033; note: nearly all actives have a fitted effect of over 45% in size).
Assay [5] addresses Androgen receptor (Homo sapiens) (UniProt P10275). Description: qHTS assay to identify small molecule antagonists of the androgen receptor (AR) signaling pathway (AID 743035; active = well fitted inhibition curve with a large enough effect in the signal ratio in the repeat runs, not every such curve was filed as active; the % refers to the signal ratio). In a few lines:
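HEK293 cells stably carrying UAS-beta-lactamase reporter, 2,000/well, given compounds plus R1881 agonist and incubated 16 h at 37C. LiveBLAzer B/G FRET substrate then added for 2 h at room temperature before fluorescence reading.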

Assay [6] has the same target. Description: qHTS assay to identify small molecule agonists of the androgen receptor (AR) signaling pathway (AID 743036; active = well fitted activation curve with a large enough effect in the signal ratio in the repeat runs, with a control signal flat, not every such curve was filed as active; the % refers to the signal ratio). In a few lines:
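Cell-based FRET reporter assay: HEK293 line with a UAS-beta-lactamase construct, compounds added in DMSO, 16 h exposure at 37C, then 2 h substrate step at room temperature and fluorescence intensity read.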

Assay [7] has the same target. Description: qHTS assay to identify small molecule agonists of the androgen receptor (AR) signaling pathway using the MDA cell line (AID 743040; note: nearly all actives have a fitted effect of over 20% in size). The method in brief: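 MDA-kb2 breast carcinoma cells stably carrying an MMTV-driven luciferase reporter (AR- and GR-responsive) were seeded and held 5 h at 37C, 0% CO2, then exposed to compounds in DMSO for 16 h. Luminescence was read 30 min after ONE-Glo addition.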

The nature of assay [8]: qHTS assay to identify small molecule antagonists of the androgen receptor (AR) signaling pathway using the MDA cell line - cell viability counter screen (AID 743041; note: nearly all actives have a fitted effect of over 45% in size). The method in brief: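 MDA-kb2 AR-luc human breast carcinoma cells (MMTV-luciferase, AR/GR responsive) were treated with compounds plus R1881 agonist for 16 h at 37 °C. Viability was read as CellTiter-Fluor fluorescence in the same wells as the reporter assay.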

Assay [9] has as its target Androgen receptor (Homo sapiens) (UniProt P10275). Description: qHTS assay to identify small molecule antagonists of the androgen receptor (AR) signaling pathway using the MDA cell line (AID 743042; note: nearly all actives have a fitted effect of over 55% in size). The method in brief: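 MDA-kb2 cells (human breast carcinoma, stably carrying an MMTV-luciferase reporter responsive to AR and GR) were plated at 3,000 cells/well and preincubated 5 hr at 37C, then given compound plus R1881 agonist for 16 h. ONE-Glo luminescence was read.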

Assay [10] is described as follows: qHTS assay to identify small molecule antagonists of the glucocorticoid receptor (GR) signaling pathway - cell viability counter screen (AID 720693). Note: nearly all actives have a fitted effect of over 55% in size.

Inconclusive results are not listed. The source made the active and inactive calls. Unless noted, calls come from the whole dose curve; as a rule, active = well fitted curve in the direction sought with a large enough effect in the repeat runs; inconclusive = weak or mixed curves; inactive = no such curve, though single readings can be large; an effect the other way counts as inactive or inconclusive.

Androgen receptor (Homo sapiens), sequence (P10275 whole entry, looked up): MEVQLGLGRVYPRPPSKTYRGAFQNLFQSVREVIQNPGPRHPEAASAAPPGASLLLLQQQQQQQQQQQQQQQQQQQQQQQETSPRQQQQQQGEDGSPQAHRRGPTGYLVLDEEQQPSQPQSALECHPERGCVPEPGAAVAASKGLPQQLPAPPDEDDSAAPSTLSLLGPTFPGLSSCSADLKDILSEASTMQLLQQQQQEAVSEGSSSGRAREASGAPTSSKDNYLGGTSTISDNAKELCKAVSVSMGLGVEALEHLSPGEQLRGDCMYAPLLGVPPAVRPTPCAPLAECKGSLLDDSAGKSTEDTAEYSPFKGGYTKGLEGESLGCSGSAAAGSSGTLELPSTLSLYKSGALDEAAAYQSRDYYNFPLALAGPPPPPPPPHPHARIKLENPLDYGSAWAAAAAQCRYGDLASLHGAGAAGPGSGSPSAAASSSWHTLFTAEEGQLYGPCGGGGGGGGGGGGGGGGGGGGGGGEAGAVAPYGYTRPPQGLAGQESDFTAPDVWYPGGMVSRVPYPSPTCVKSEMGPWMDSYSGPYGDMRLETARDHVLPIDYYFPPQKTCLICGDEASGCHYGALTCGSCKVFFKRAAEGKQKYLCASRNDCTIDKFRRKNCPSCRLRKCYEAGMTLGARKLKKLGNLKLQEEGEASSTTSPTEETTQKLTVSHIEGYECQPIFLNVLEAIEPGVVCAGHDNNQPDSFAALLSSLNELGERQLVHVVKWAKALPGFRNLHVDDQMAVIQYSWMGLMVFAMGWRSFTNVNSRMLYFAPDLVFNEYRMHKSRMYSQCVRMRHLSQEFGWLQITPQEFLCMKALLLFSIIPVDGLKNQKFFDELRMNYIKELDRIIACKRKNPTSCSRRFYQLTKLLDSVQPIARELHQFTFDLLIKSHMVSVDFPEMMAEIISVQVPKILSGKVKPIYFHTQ

In the case of `CC[N+](C)(C)c1cccc(O)c1`, the Potency result in [1], in [2], in assay [3] and in assay [4] was “inactive” in each case.

`CC(C)(CC(=O)O)C(=O)O`: the Potency entry in assay [1], in [2], in [3], in assay [4], in assay [7] and in assay [8] was “inactive” each time. Also, in assay [9], the Potency entry is “inactive”. In addition, the molecule was classed as inactive in assay [5] and in [6].

Turning to `NS(=O)(=O)c1ccccc1Cl`, in assay [10], the result was inactive. In addition, the Potency result in assay [1], in [2], in assay [4] and in assay [8] was “inactive” each time.

On to `O=C1NC(=O)[C@@]2(CCOc3ccc(F)cc32)N1`, for which, in [10], the molecule was classed as inactive. Further, the Potency entry in assay [1], in assay [3], in [4] and in assay [8] was “inactive” each time.

Take `C=C1CC[C@H]2C[C@@H]1C2(C)C`: the outcome in [10] was inactive. Also, the Potency result in assay [1], in [4] and in assay [8] was “inactive” in each case.

In the case of `COc1cc(C(=O)N2CCCCCCC2)cc(OC)c1OC`, the molecule was classed as inactive in assay [10]. Moreover, the Potency in assay [1] is 21.1 µM (active). For the same molecule, in assay [4], the Potency result was “inactive”.

With `CO[C@]12C[C@@H](COC(=O)c3cncc(Br)c3)CN(C)[C@@H]1Cc1cn(C)c3cccc2c13`, the molecule was classed as inactive in assay [10], in assay [5] and in [6]. Also, the figures for the Potency in assay [1] and in assay [2] were 5.96 µM (active) and 10.6 µM (active), respectively. Also, the Potency result in [7], in [8] and in assay [9] was “inactive” throughout.

For `CCO/C([O-])=N/c1c[n+](N2CCOCC2)no1`, the outcome in assay [10] was inactive. Also, the Potency result in assay [1], in assay [3] and in assay [4] was “inactive” throughout.

Take `O=c1[nH]c(=O)n([C@H]2C[C@H](O)[C@@H](CO)O2)cc1I`: the result in assay [10] was inactive. For the same molecule, the figures for the Potency in assay [2] and in [3] were 1.8 µM (active) and 2.02 µM (active), respectively. Besides, the Potency result in assay [8] is “inactive”.

As for `OCCCC1CCCCC1`, the outcome in assay [10] was inactive. In addition, the Potency result in assay [1], in assay [2], in assay [4] and in assay [8] was “inactive” throughout.

As for `CCOC(=O)[C@H](CCc1ccccc1)N[C@@H](C)C(=O)N1[C@H](C(=O)O)C[C@@H]2CCC[C@@H]21`, in assay [10], the call was inactive. Further, the Potency result in [1], in [3], in [4] and in assay [8] was “inactive” throughout.

With `O=C(CCCN1CCN(c2ccccn2)CC1)c1ccc(F)cc1`, in [10], the molecule was classed as inactive. Besides, the Potency result in [4] and in assay [8] was “inactive” each time.

On to `FC1(F)C(F)(F)C(F)(F)C2(F)C(F)(F)C(F)(F)C(F)(F)C(F)(F)C2(F)C1(F)F` (stereo not given), for which the outcome in assay [10], in assay [5] and in [6] was inactive. Besides, in [3], the Potency is 21.1 µM (active). In addition, the Potency entry in assay [4], in [7] and in [9] was “inactive” throughout.

For `Cc1cccn2c(=O)c(-c3nnn[nH]3)cnc12`, the molecule was classed as inactive in assay [10]. Also, the Potency result in [1], in assay [3], in assay [4] and in assay [8] was “inactive” each time.

For `CN1CCCC1`, the molecule was classed as inactive in assay [10]. For the same molecule, the Potency entry in [1], in [2], in assay [4] and in assay [8] was “inactive” in each case.

Regarding `CC(=O)OC/C=C(\C)CC/C=C(\C)CCC=C(C)C`, the result in assay [10] was inactive. In addition, the Potency in assay [2] and in assay [3] was 61.1 µM (active) in each case. The Potency result in [4] and in [8] was “inactive” throughout.

For `CCCN1CCCC[C@H]1C(=O)Nc1c(C)cccc1C`, in assay [10], the molecule was classed as inactive. Besides, the Potency entry in [1], in [2], in assay [4] and in assay [8] was “inactive” each time.

For the molecule `NS(=O)(=O)c1ccc(C(=O)O)cc1`, the outcome in [10], in assay [5] and in assay [6] was inactive. Further, the Potency entry in assay [1], in assay [3], in [4], in assay [7], in [8] and in [9] was “inactive” throughout.

`Cc1c(NC(C)C)c(=O)n(-c2ccccc2)n1C`: the molecule was classed as inactive in assay [10]. Also, the Potency entry in [1], in [3], in assay [4] and in assay [8] was “inactive” in each case.

With `CCC(=O)OC(C)c1ccccc1` (stereo not given), the outcome in assay [10] was inactive. Besides, the Potency result in assay [2], in assay [3], in [4] and in assay [8] was “inactive” each time.

Take `CCOC(=O)c1c(C)n(C)c2ccc(O)cc12`: in [10], the molecule was classed as inactive. The Potency result in assay [4], in assay [7], in assay [8] and in assay [9] was “inactive” each time.

In the case of `NCCc1cnc[nH]1`, the molecule was called inactive in [10]. For the same molecule, the Potency entry in assay [1], in assay [3], in [4] and in assay [8] was “inactive” each time.

Turning to `COC(=O)[C@@H](N)Cc1ccc(O)c(O)c1`, the call in [10] and in [6] was inactive. Further, the Potency is 29.8 µM (active) in assay [1] and 33.5 µM (active) in assay [3]. Also, the Potency result in assay [4], in assay [7], in [8] and in assay [9] was “inactive” in each case.

Turning to `CCn1ccnc1CC1COc2ccccc2O1` (stereo not given), the Potency entry in assay [1], in [2], in [3], in assay [4], in [7] and in assay [8] was “inactive” in each case. The Potency result in assay [9] was “inactive”. Also, the outcome in [5] and in [6] was inactive.

Turning to `CC(C)NC(=O)NC(C)C`, the outcome in assay [10], in [5] and in [6] was inactive. In addition, the Potency entry in [2], in assay [3], in assay [4], in assay [7], in assay [8] and in [9] was “inactive” throughout.

`CCOc1ccc(C(=O)OCCN(CC)CC)cc1`: the molecule was classed as inactive in [10], in [5] and in assay [6]. Moreover, the Potency is 21.1 µM (active) in [2] and 26.6 µM (active) in [3]. In addition, the Potency entry in assay [4], in [7], in assay [8] and in assay [9] was “inactive” each time.

Take `CS(=O)(=O)O`: the Potency result in assay [1], in assay [2], in [3], in assay [4], in assay [7] and in assay [8] was “inactive” in each case. The call in assay [5] and in assay [6] was inactive.

On to `COc1c(N2C[C@@H]3CCCN[C@@H]3C2)c(F)cc2c(=O)c(C(=O)O)cn(C3CC3)c12`, for which the outcome in [10] was inactive. The Potency entry in assay [1], in assay [4] and in assay [8] was “inactive” in each case.

For `CN1CC(=O)NC1=N`, the outcome in assay [10] and in [5] was inactive. Besides, the Potency entry in assay [1], in assay [3], in assay [4], in assay [7], in assay [8] and in assay [9] was “inactive” throughout.

These data come from PubChem BioAssay (Tox21).
